# Assay results published in PubChem BioAssay (NCATS).
# Unmarked numbers belong to inactive results. Results filed as inconclusive are left out. Where a call stands in place of a potency, no number is given. Calls of active or inactive are those of the source. Unless noted, calls come from the whole dose curve; as a rule, active = well fitted curve in the direction sought with a large enough effect; inconclusive = small, poorly fitted or top-dose-only effect, or another doubt; inactive = no such curve, though single readings can be large; an effect the other way counts as inactive or inconclusive.
# Columns and labels:
# [1] = target: Luciferin 4-monooxygenase (Photinus pyralis) (UniProt P08659); experiment: Biochemical firefly luciferase enzyme assay for NPC (AID 624030); note: nearly all actives have a fitted effect of over 70% in size; note: potency is the fitted concentration of half-maximal effect
# Procedure, shortened: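 Counter-screen for direct inhibition of the luciferase enzyme by approved-drug library compounds, run at 10 nM enzyme in 50 mM Tris acetate (final). Luminescence was read within 5 min of enzyme-buffer addition and normalized to PTC124 versus DMSO (0%).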
# [2] = S16 Schwann cell viability assay (CellTiter-Glo assay) (AID 624031);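 note: native untransfected S16 rat Schwann cells; cellular ATP luminescence as a viability measure; series mostly up to about 58 µM; nearly all actives have a fitted effect of over 70% in size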
# Procedure, shortened: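 Parental S16 cells, 24 h compound, 37 °C. ATP-luminescence viability; DMSO = 0% activity, empty wells as reference; curves classified by fit quality and efficacy.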
# [3] = target: Voltage-gated inwardly rectifying potassium channel KCNH2 (Homo sapiens) (UniProt Q12809); experiment: qHTS Assay for Small Molecule Inhibitors of the Human hERG Channel Activity (AID 588834);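 note: lower thallium flux fluorescence means stronger hERG block; nearly all actives have a fitted effect of over 50% in size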; note: potency is the fitted concentration of half-maximal effect
# Procedure, shortened: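 U2OS cells BacMam-transduced with hERG, 2000 cells/well, compound ~10 min at 37 °C before stimulation buffer. FluxOR thallium flux fluorescence read kinetically on FDSS; decrease indicates block; AC50 from Hill fits.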
# [4] = S16 Schwann cell PMP22 intronic element firefly luciferase assay (AID 624032); note: nearly all actives have a fitted effect of over 30% in size; note: potency is the fitted concentration of half-maximal effect
# Procedure, shortened: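 Rat S16 Schwann cells stably carrying a PMP22 intronic element-driven Fluc reporter were seeded overnight, then exposed to compounds for 24 h at 37 °C. Luminescence was normalized to PTC124 (positive control) and DMSO (0% activity).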
# [5] = S16 Schwann cell PMP22 intronic element beta-lactamase assay (AID 624044; calls by dose curve; note: nearly all actives have a fitted effect of over 15% in size; note: potency is the fitted concentration of half-maximal effect)
# Procedure, shortened: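 Rat S16 Schwann cells with beta-Lac driven by a PMP22 intronic element, compound-treated 24 h at 37 °C. LiveBLAzer FRET B/G read: 460 nm normalized to potassium clavulanate vs DMSO; 535 nm FRET as viability; concentration-effect curves classified.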
# [6] = qHTS assay for small molecule agonists of the antioxidant response element (ARE) signaling pathway (AID 651741; active = well fitted activation curve with a large enough effect in the signal ratio; the % refers to the signal ratio)
# Procedure, shortened: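 Compounds in DMSO are pinned onto HepG2 ARE-bla cells (2,000/well) that were preincubated 5 h; plates stay 16 h at 37 C, then beta-lactamase activity is detected with LiveBLAzer B/G substrate by fluorescence.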
# [7] = qHTS assay for small molecule activators of the p53 signaling pathway (AID 651743; active = well fitted activation curve with a large enough effect in the signal ratio, not every such curve was filed as active; the % refers to the signal ratio; note: series mostly up to about 92 µM); settings: HCT-116 p53RE-bla, beta-lactamase FRET ratio, 16 h; activation: active compounds read high
# Procedure, shortened: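 Cell-based beta-lactamase reporter (p53 response elements, HCT-116 background). After a 5-hour preincubation, cells received compound for 16 hours at 37 C; substrate development ran 2 hours at room temperature.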
# [8] = qHTS assay for small molecule activators of the nuclear factor-kappa B (NF-kB) signaling pathway (AID 651749; active = well fitted activation curve with a large enough effect in the signal ratio; the % refers to the signal ratio; note: series mostly up to about 77 µM); settings: NF-kB-bla ME-180 cells, beta-lactamase FRET ratio, 16 h; active compounds read high
# Procedure, shortened: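 Screening used 2,000 ME-180 reporter cells per well exposed to pinned compound (23 nL) or DMSO; after 16 hr at 37C, beta-lactamase expression under NF-kB control was assessed through FRET.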
# [9] = qHTS assay for environmental chemicals that activate the Aryl hydrocarbon Receptor (AhR) signaling pathway (AID 651777); settings: 1A2-DRE human hepatoma cells, luciferase, 24 h; activation: active compounds read high; note: nearly all actives have a fitted effect of over 15% in size
# Procedure, shortened: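 Reporter gene assay: hepatoma cells with DRE/CYP1A2-luciferase, 24 hr compound incubation at 37 C, 5% CO2, luminescence after One-Glo (30 min, RT).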
# [10] = target: Peroxisome proliferator-activated receptor alpha (Homo sapiens) (UniProt Q07869); experiment: qHTS assay for small molecule agonists of the peroxisome proliferator-activated receptor alpha (PPARalpha) signaling pathway (AID 651778); settings: PathHunter PPARalpha complementation, chemiluminescence, 6 h; active compounds read high
# Procedure, shortened: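 Cells plated at 2,000/well and held overnight at 37 C, 5% CO2, then compound added by pin tool for 6 hr; after PathHunter detection reagent and 60 min at room temperature, chemiluminescence from enzyme complementation was read.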
# [11] = qHTS assay for small molecule disruptors of the mitochondrial membrane potential - 1 hr assay (AID 651754; calls by dose curve; note: potency is the fitted concentration of half-maximal effect; nearly all actives have a fitted effect of over 35% in size)
# Procedure, shortened: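 HepG2, 2,000 cells/well, overnight attachment; cpd or DMSO 1 hr, 37C/5% CO2; Mito-MPS dye 30 min, 37C; fluorescence monomer (490/535) and aggregate (540/590).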
# [12] = qHTS assay for small molecule disruptors of the mitochondrial membrane potential - 5 hr assay (AID 651755; calls by dose curve; note: potency is the fitted concentration of half-maximal effect; nearly all actives have a fitted effect of over 40% in size)
# Procedure, shortened: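 HepG2 cells, attached overnight at 37C, were exposed to compound or DMSO for 5 hr at 37C, 5% CO2. Mito-MPS dye was then added for 30 min, and fluorescence read at 490/535 nm (monomers) and 540/590 nm (aggregates).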
# Chain of Luciferin 4-monooxygenase (Photinus pyralis) (P08659 whole entry, looked up): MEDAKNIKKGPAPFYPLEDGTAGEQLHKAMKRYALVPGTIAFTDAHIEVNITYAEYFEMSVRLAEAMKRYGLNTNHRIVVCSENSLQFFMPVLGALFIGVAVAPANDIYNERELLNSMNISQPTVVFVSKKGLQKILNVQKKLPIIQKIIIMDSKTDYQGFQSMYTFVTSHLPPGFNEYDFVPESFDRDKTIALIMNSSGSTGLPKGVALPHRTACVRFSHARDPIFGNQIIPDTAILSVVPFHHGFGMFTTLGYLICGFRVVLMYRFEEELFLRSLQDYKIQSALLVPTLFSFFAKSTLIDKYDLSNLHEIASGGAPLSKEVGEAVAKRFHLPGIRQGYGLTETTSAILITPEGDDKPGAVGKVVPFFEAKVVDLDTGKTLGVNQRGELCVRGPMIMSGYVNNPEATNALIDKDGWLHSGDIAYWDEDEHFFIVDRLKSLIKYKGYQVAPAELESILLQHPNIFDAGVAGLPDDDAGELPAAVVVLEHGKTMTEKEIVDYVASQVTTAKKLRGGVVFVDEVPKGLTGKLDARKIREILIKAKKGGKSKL
# Chain of Voltage-gated inwardly rectifying potassium channel KCNH2 (Homo sapiens) (Q12809 whole entry, looked up): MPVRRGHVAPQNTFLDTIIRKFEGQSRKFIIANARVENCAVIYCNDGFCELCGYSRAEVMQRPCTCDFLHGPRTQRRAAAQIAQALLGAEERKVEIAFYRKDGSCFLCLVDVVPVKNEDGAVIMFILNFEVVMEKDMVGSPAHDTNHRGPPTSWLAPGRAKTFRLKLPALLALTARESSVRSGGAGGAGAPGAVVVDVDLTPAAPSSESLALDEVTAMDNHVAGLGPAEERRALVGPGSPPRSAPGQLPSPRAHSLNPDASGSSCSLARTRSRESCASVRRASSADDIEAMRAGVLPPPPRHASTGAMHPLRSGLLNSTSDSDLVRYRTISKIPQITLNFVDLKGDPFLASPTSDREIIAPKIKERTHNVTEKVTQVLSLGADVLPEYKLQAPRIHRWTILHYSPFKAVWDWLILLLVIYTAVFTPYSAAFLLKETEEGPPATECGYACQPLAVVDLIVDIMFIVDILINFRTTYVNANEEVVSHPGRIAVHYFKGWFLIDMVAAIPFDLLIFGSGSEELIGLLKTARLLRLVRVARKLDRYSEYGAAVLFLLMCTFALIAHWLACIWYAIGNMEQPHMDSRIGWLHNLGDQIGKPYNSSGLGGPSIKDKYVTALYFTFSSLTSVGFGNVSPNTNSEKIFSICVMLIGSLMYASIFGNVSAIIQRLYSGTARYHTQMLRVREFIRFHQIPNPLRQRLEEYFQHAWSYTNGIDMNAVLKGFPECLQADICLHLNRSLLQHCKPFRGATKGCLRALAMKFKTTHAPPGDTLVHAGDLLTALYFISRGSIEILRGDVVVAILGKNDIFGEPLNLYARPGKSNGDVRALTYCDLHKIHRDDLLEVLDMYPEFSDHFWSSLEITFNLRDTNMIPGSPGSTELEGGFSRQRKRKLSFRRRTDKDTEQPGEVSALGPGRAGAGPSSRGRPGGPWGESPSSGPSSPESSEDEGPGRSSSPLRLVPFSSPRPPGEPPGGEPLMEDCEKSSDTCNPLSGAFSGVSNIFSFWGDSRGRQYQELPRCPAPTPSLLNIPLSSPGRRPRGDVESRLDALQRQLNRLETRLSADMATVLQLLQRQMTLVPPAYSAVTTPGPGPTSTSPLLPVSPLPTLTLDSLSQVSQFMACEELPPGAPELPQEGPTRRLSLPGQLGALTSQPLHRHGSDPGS
# Chain of Peroxisome proliferator-activated receptor alpha (Homo sapiens) (Q07869 whole entry, looked up): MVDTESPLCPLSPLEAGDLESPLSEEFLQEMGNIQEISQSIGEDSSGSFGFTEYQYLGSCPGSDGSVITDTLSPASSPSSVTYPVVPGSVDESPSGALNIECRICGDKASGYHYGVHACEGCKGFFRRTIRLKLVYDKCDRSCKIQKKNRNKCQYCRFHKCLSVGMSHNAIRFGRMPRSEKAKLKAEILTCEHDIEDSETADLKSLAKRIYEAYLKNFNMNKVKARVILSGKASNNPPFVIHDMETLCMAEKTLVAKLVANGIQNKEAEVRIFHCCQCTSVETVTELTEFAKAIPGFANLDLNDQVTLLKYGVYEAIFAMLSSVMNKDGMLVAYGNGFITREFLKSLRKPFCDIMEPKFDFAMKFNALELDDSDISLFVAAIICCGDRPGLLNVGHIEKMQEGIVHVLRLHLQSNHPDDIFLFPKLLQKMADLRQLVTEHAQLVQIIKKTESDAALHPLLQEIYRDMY
smiles,measurement,setting,value
NS(=O)(=O)c1ccc(Cl)c(S(N)(=O)=O)c1,Potency,[1],inactive
same,Potency,[2],inactive
C#C[C@]1(OC(C)=O)CC[C@H]2[C@@H]3CCC4=C/C(=N/O)CC[C@@H]4[C@H]3CC[C@@]21CC,Potency,[3],inactive
same,Potency,[1],inactive
same,Potency,[4],8.09 µM (active)
CCOC(=O)[C@@](C)(N)Cc1ccc(O)c(O)c1,Potency,[1],inactive
CNCCc1ccccn1,Potency,[1],inactive
same,Potency,[2],inactive
CCCCCCCCCCCCOCCOCCOCCOCCOCCOCCOCCOCCOCCO,Potency,[1],inactive
C=C[C@H]1CN2CC[C@H]1C[C@H]2[C@H](O)c1ccnc2ccc(OC)cc12,Potency,[1],inactive
N/C(=N\N=C\c1ccc(Cl)cc1)N/N=C/c1ccc(Cl)cc1,Potency,[3],3.55 µM (active)
same,Potency,[2],inactive
same,Potency,[4],inactive
same,Potency,[5],inactive
CO[C@]12C[C@@H](COC(=O)c3cncc(Br)c3)CN(C)[C@@H]1Cc1cn(C)c3cccc2c13,Potency,[3],0.398 µM (active)
same,Potency,[1],inactive
same,Potency,[4],inactive
same,Potency,[5],inactive
CCc1oc2ccccc2c1C(=O)c1cc(I)c(O)c(I)c1,Potency,[3],inactive
same,Potency,[2],inactive
same,Potency,[5],inactive
C=CCN1CCc2nc(N)sc2CC1,Potency,[3],inactive
same,Potency,[1],inactive
same,Potency,[4],inactive
Cl/C(=C\n1cncn1)c1ccc(Cl)cc1Cl,Potency,[3],inactive
same,Potency,[1],inactive
same,Potency,[4],inactive
CN(Cc1ccc(C(C)(C)C)cc1)Cc1cccc2ccccc12,Potency,[3],7.94 µM (active)
same,Potency,[1],inactive
same,Potency,[5],inactive
CN(C)CCN1C(=O)c2ccccc2N(C)c2ccccc21,Potency,[1],inactive
same,Potency,[2],inactive
same,Potency,[4],inactive
NCCNC(=O)c1ccc(Cl)cn1,Potency,[1],inactive
CCCCCCCCCCCCCC(=O)OC(C)C,Potency,[3],inactive
same,Potency,[1],inactive
same,Potency,[2],inactive
same,Potency,[6],inactive
same,activation,[7],-0.604%
same,activation,[8],0.876%
same,activation,[9],-0.593%
same,max response,[10],-1.44%
O=C(Nc1ncc([N+](=O)[O-])s1)c1cccs1,Potency,[3],inactive
same,Potency,[1],3.61 µM (active)
same,Potency,[4],inactive
same,Potency,[5],inactive
O=C(CCN1CCN2CCCC2C1)N1c2ccccc2Sc2ccc(Cl)cc21 (stereo unspecified),Potency,[3],15.8 µM (active)
same,Potency,[1],inactive
same,Potency,[5],inactive
CCC(C(=O)OCCOCCN(CC)CC)c1ccccc1 (stereo unspecified),Potency,[1],inactive
same,Potency,[2],inactive
NCc1ccccc1Sc1ccccc1CO,Potency,[3],inactive
same,Potency,[1],inactive
same,Potency,[5],inactive
CCc1oc2ccccc2c1C(=O)c1cc(Br)c(O)c(Br)c1,Potency,[3],inactive
same,Potency,[2],inactive
COc1cc([C@H]2Oc3cc([C@H]4Oc5cc(O)cc(O)c5C(=O)[C@@H]4O)ccc3O[C@@H]2CO)ccc1O,Potency,[3],inactive
same,Potency,[1],inactive
same,Potency,[2],inactive
same,Potency,[5],inactive
same,activation,[7],-9.47%
same,Potency,[11],18.8 µM (active)
same,Potency,[12],26.6 µM (active)
same,activation,[9],0.406%
same,max response,[10],-8.58%
Cc1ccc2c(Br)cc(Br)c(O)c2n1,Potency,[3],inactive
same,Potency,[1],inactive
same,Potency,[4],inactive
same,Potency,[5],17.8 µM (active)
COc1ccccc1N1CCN(CCCCNC(=O)c2ccc(-c3ccc(C(C)=O)cc3)cc2)CC1,Potency,[3],1.26 µM (active)
same,Potency,[1],inactive
same,Potency,[4],inactive
CN1CCN(C2=Nc3ccccc3Sc3ccc(Cl)cc32)CC1,Potency,[3],14.1 µM (active)
same,Potency,[4],inactive
CCN(CC)CCNC(=O)c1cc(Br)c(N)cc1OC,Potency,[1],inactive
same,Potency,[2],inactive
